In PubChem BioAssay AID1159580 (chemical genetic matrix, 2015):
In all, about 5,500 compounds went through this assay and about 2,000 (36%) were called active. About 18% were inconclusive and are not listed. Cut-off read from the data, not from the text of the source: active = normalized growth mostly below about 0.91 (no sharp cut-off); inconclusive = no clear call, values can overlap the other calls; inactive = mostly above about 0.92. This is one part of the list.

Assay: chemical genetic growth profiling, strain panel (AID 1159580);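 note: tested at 20 µM; growth read once vehicle control cultures reached saturation at 30 °C; 1 = growth at the plate median or of vehicle wells; lower values mean less growth of the strain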
Conditions: growth OD

Measured: normalized growth

C[C@H](N)[C@H](O)c1ccccc1
inactive: S. cerevisiae deletion strains, locus YBR021W, strain FUR4, stronger effect = lower value 0.997 | S. cerevisiae deletion strains, locus YBR229C, strain ROT2, stronger effect = lower value 1 | S. cerevisiae deletion strains, locus YCL029C, strain bik1, stronger effect = lower value 1 | S. cerevisiae deletion strains, locus YDL035C, strain GPR1, stronger effect = lower value 1.01 | S. cerevisiae deletion strains, locus YDL074C, strain BRE1, stronger effect = lower value 1.01 | S. cerevisiae deletion strains, locus YDL101C, strain DUN1, stronger effect = lower value 0.949 | S. cerevisiae deletion strains, locus YDL134C, strain PPH21, stronger effect = lower value 1 | S. cerevisiae deletion strains, locus YDL185W, strain tfp1, stronger effect = lower value 0.991 | S. cerevisiae deletion strains, locus YDL192W, strain arf1, stronger effect = lower value 1 | S. cerevisiae deletion strains, locus YDR101C, strain arx1, stronger effect = lower value 1 | S. cerevisiae deletion strains, locus YDR150W, strain NUM1, stronger effect = lower value 1.01 | S. cerevisiae deletion strains, locus YDR162C, strain NBP2, stronger effect = lower value 1.01 | S. cerevisiae deletion strains, locus YDR318W, strain mcm21, stronger effect = lower value 0.993 | S. cerevisiae deletion strains, locus YDR388W, stronger effect = lower value 0.993 | S. cerevisiae deletion strains, locus YDR502C, strain sam2, stronger effect = lower value 0.994 | S. cerevisiae deletion strains, locus YEL061C, strain CIN8, stronger effect = lower value 1 | S. cerevisiae deletion strains, locus YER110C, stronger effect = lower value 0.997 | S. cerevisiae deletion strains, locus YER155C, strain BEM2, stronger effect = lower value 0.998 | S. cerevisiae deletion strains, locus YER167W, strain BCK2, stronger effect = lower value 1 | S. cerevisiae deletion strains, locus YGL078C, strain dbp3, stronger effect = lower value 0.996 | S. cerevisiae deletion strains, locus YGL086W, strain mad1, stronger effect = lower value 0.991 | S. cerevisiae deletion strains, locus YGL248W, strain PDE1, stronger effect = lower value 1 | S. cerevisiae deletion strains, locus YGR078C, strain PAC10, stronger effect = lower value 1.01 | S. cerevisiae deletion strains, locus YGR135W, strain pre9, stronger effect = lower value 0.998 | S. cerevisiae deletion strains, locus YGR229C, strain SMI1, stronger effect = lower value 1 | S. cerevisiae deletion strains, locus YGR252W, strain gcn5, stronger effect = lower value 1.01 | S. cerevisiae deletion strains, locus YHR030C, strain SLT2, stronger effect = lower value 1 | S. cerevisiae deletion strains, locus YHR079C, strain IRE1 (second series), stronger effect = lower value 0.997 | S. cerevisiae deletion strains, locus YHR094C, strain hxt1, stronger effect = lower value 0.996 | S. cerevisiae deletion strains, locus YHR129C, strain ARP1, stronger effect = lower value 1.01 | S. cerevisiae deletion strains, locus YHR200W, strain rpn10, stronger effect = lower value 0.995 | S. cerevisiae deletion strains, locus YIL066C, strain RNR3, stronger effect = lower value 1 | S. cerevisiae deletion strains, locus YIL073C, strain SPO22, stronger effect = lower value 1.03 | S. cerevisiae deletion strains, locus YIL125W, strain kgd1, stronger effect = lower value 0.994 | S. cerevisiae deletion strains, locus YIR030C, strain dcg1, stronger effect = lower value 0.996 | S. cerevisiae deletion strains, locus YJL095W, strain BCK1, stronger effect = lower value 1.02 | S. cerevisiae deletion strains, locus YJL134W, strain LCB3, stronger effect = lower value 1 | S. cerevisiae deletion strains, locus YJL168C, strain set2, stronger effect = lower value 0.995 | S. cerevisiae deletion strains, locus YJL187C, strain SWE1 (second series), stronger effect = lower value 1.01 | S. cerevisiae deletion strains, locus YJR043C, strain POL32, stronger effect = lower value 0.982 | S. cerevisiae deletion strains, locus YKL009W, strain mrt4, stronger effect = lower value 0.989 | S. cerevisiae deletion strains, locus YKL068W, stronger effect = lower value 0.999 | S. cerevisiae deletion strains, locus YKL085W, strain MDH1 (second series), stronger effect = lower value 0.989 | S. cerevisiae deletion strains, locus YKL085W, strain MDH1, stronger effect = lower value 0.989 | S. cerevisiae deletion strains, locus YKL190W, strain CNB1, stronger effect = lower value 1 | S. cerevisiae deletion strains, locus YKR001C, strain vps1, stronger effect = lower value 0.99 | S. cerevisiae deletion strains, locus YLR039C, strain RIC1, stronger effect = lower value 0.993 | S. cerevisiae deletion strains, locus YLR058C, strain SHM2, stronger effect = lower value 1 | S. cerevisiae deletion strains, locus YLR102C, strain apc9, stronger effect = lower value 1 | S. cerevisiae deletion strains, locus YLR262C, strain YPT6, stronger effect = lower value 1.01 | S. cerevisiae deletion strains, locus YLR268W, strain sec22, stronger effect = lower value 0.99 | S. cerevisiae deletion strains, locus YLR330W, strain CHS5, stronger effect = lower value 0.999 | S. cerevisiae deletion strains, locus YLR342W, strain FKS1 (second series), stronger effect = lower value 1.01 | S. cerevisiae deletion strains, locus YLR371W, strain rom2, stronger effect = lower value 1 | S. cerevisiae deletion strains, locus YLR418C, strain cdc73, stronger effect = lower value 0.978 | S. cerevisiae deletion strains, locus YML016C, strain PPZ1, stronger effect = lower value 1 | S. cerevisiae deletion strains, locus YML032C, strain rad52, stronger effect = lower value 0.984 | S. cerevisiae deletion strains, locus YML124C, strain tub3, stronger effect = lower value 0.998 | S. cerevisiae deletion strains, locus YMR078C, strain ctf18, stronger effect = lower value 0.993 | S. cerevisiae deletion strains, locus YMR223W, strain ubp8, stronger effect = lower value 1 | S. cerevisiae deletion strains, locus YMR263W, strain SAP30, stronger effect = lower value 1 | S. cerevisiae deletion strains, locus YMR307W, strain GAS1, stronger effect = lower value 0.983 | S. cerevisiae deletion strains, locus YNL067W, strain RPL9B, stronger effect = lower value 1 | S. cerevisiae deletion strains, locus YNL128W, strain TEP1, stronger effect = lower value 1.01 | S. cerevisiae deletion strains, locus YNL153C, strain GIM3, stronger effect = lower value 1 | S. cerevisiae deletion strains, locus YNL233W, strain BNI4, stronger effect = lower value 0.996 | S. cerevisiae deletion strains, locus YNL250W, strain rad50, stronger effect = lower value 0.984 | S. cerevisiae deletion strains, locus YNL271C, strain bni1, stronger effect = lower value 0.998 | S. cerevisiae deletion strains, locus YNL298W, strain CLA4, stronger effect = lower value 1 | S. cerevisiae deletion strains, locus YNL307C, strain MCK1, stronger effect = lower value 0.999 | S. cerevisiae deletion strains, locus YNL322C, strain KRE1, stronger effect = lower value 1 | S. cerevisiae deletion strains, locus YNR052C, strain pop2, stronger effect = lower value 1 | S. cerevisiae deletion strains, locus YOL006C, strain TOP1, stronger effect = lower value 1.02 | S. cerevisiae deletion strains, locus YOL012C, strain htz1 1.73 | S. cerevisiae deletion strains, locus YOL147C, strain pex11, stronger effect = lower value 0.996 | S. cerevisiae deletion strains, locus YOR061W, strain CKA2, stronger effect = lower value 0.998 | S. cerevisiae deletion strains, locus YOR069W, strain VPS5, stronger effect = lower value 1 | S. cerevisiae deletion strains, locus YOR136W, strain idh2, stronger effect = lower value 0.996 | S. cerevisiae deletion strains, locus YOR144C, strain elg1, stronger effect = lower value 0.995 | S. cerevisiae deletion strains, locus YOR184W, strain ser1, stronger effect = lower value 0.985 | S. cerevisiae deletion strains, locus YOR316C, strain cot1, stronger effect = lower value 0.999 | S. cerevisiae deletion strains, locus YPL055C, strain LGE1, stronger effect = lower value 1.01 | S. cerevisiae deletion strains, locus YPR119W, strain clb2, stronger effect = lower value 0.999 | S. cerevisiae deletion strains, locus YPR141C, strain kar3, stronger effect = lower value 0.996 | S. cerevisiae deletion strains, locus YPR163C, strain tif3, stronger effect = lower value 0.994 | S. cerevisiae deletion strains, locus YPR167C, strain met16, stronger effect = lower value 1 | S. cerevisiae deletion strains, strain wtn01, stronger effect = lower value 0.983 | S. cerevisiae strains, strain wild type, stronger effect = lower value 1
